Screens deposited in PubChem by several laboratories.
MITF TRPM1 inh: inhibitors of MITF-driven TRPM1 promoter in melanoma cells; inhibition, % at 12.5 µM; 330,000 tested, 0.83% active; AID 488899; SK-MEL-5 TRPM1 promoter luciferase, 24 h;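 active = mean inhibition across replicates of 60% or more, whatever share of single replicates reaches that level; inconclusive = some that reach 60%, reason not given; inactive = mean inhibition across replicates below 60%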
TWEAK Fn14 block: TWEAK-Fn14 signaling inhibition; TWEAK-stimulated Fn14 reporter cells, luciferase luminescence, 8 h; inhibition, % at 10 µM; 360,000 tested, 2% active; in the data active = inhibition above about 50%
TROY NFkB inh: inhibitors of TROY-dependent NF-kB signaling; Q293 LMP1-TROYcd NF-kB luciferase reporter, 4 h; 360,000 tested, 0.98% active; inhibition, % at 10 µM;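 active = compounds whose plate-normalised and pattern-corrected inhibition of the luciferase reporter signal at the single screening dose is 50% or more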
Peg3 prom inh-1: Peg3 promoter activity inhibition | inhibition, % at 20 µM | HeLa PEG-Prom luciferase reporter, luminescence, overnight | 360,000 tested, 1.7% active;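 active = inhibition of at least 50% at 20 µM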
Shn3 3UTR inh: inhibitors of Schnurri-3 3'UTR reporter in osteoblasts; Clone20 osteoblast Shn3 3'UTR firefly luciferase, 24 h; inhibition, % at 12.5 µM; 360,000 tested, 0.52% active;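 active = mean inhibition of at least 75% with every replicate also reaching 75%; inconclusive = mean inhibition at least 75% but some replicate below; inactive = mean inhibition below 75%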
EBV LMP1 NFkB: reduces LMP1-driven NF-kappaB luciferase signal | 350,000 tested, 0.69% active | AID 504558 | LMP1-induced NF-kappaB luciferase reporter cells, luminescence | inhibition, % at 12.5 µM; in the data active = inhibition above about 41%; inconclusive = no clear call, values can overlap the other calls
Peg3 prom inh-2: Peg3 promoter inhibition confirmation; shares compounds with Peg3 prom inh-1; HeLa PEG-Prom luciferase reporter, luminescence, overnight; inhibition, % at 20 µM; 1,300 tested, 84% active; AID 602417;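 active = at 20 µM dose, 40% or more inhibition averaged across four replicates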
Of the large screens only hits and unclear results are named; the others gave an inactive call (follow-up assays come after a bar, where shown). Compounds with a hit are over-represented: about 4.1% of the library has one in this group of screens.

O=C(c1ccc(Cl)cc1)N1CCN(c2ccc([N+](=O)[O-])c(NCc3cccnc3)c2)CC1	Peg3 prom inh-1 55 | Peg3 prom inh-2 49
Cc1ccc(S(=O)(=O)CCSC(=N)N)cc1	Peg3 prom inh-1 55 | Peg3 prom inh-2 47
COc1ccc(OC)c(CN2CCN(C(=O)CCC(=O)c3cccs3)CC2)c1	none
CCN(c1ccccc1)S(=O)(=O)c1cccc(C(=O)OCC(=O)Nc2ccc(NC(C)=O)cc2)c1	none
COCCN(CC(=O)Nc1cccc(S(=O)(=O)N2CCCC2)c1)Cc1nc2ccccc2c(=O)[nH]1	none
c1ccc(-c2nc(-c3ccccn3)no2)cc1	TWEAK Fn14 block 94, TROY NFkB inh 73, Peg3 prom inh-1 76, EBV LMP1 NFkB 41 | Peg3 prom inh-2 46
CCCSc1ccc2nc(-c3ccccc3)cn2c1	MITF TRPM1 inh 79, TWEAK Fn14 block 97, TROY NFkB inh 78, Peg3 prom inh-1 77, EBV LMP1 NFkB 68 | Peg3 prom inh-2 69
C/C(=N\NC(=O)c1n[nH]c2c1CCC2)c1cccs1	MITF TRPM1 inh 65, TWEAK Fn14 block 96, TROY NFkB inh 63, Peg3 prom inh-1 94, EBV LMP1 NFkB 74 | Peg3 prom inh-2 72
O=C(NCC(=O)N1CCCC1)c1ccc(Br)cc1	none
Cc1cc(C(=O)CN2C(=O)c3ccccc3S2(=O)=O)c(C)n1-c1ccccc1	MITF TRPM1 inh 81, TWEAK Fn14 block 94, Peg3 prom inh-1 93, EBV LMP1 NFkB 74 | Peg3 prom inh-2 93
COc1ccc(-c2noc(CCCC(=O)N3CCN(c4cc(C)ccc4C)CC3)n2)cc1	none
CC(=O)C1=CCC(c2cccc(Cl)c2)N(S(=O)(=O)c2ccc(C)cc2)C1 (centres undefined)	none (no result: MITF TRPM1 inh, EBV LMP1 NFkB)
CCC(=O)NC(c1cccs1)c1cc([N+](=O)[O-])c2cccnc2c1O (centres undefined)	Peg3 prom inh-1 53 | Peg3 prom inh-2 54
CC(C)(C(=O)N1CCC1(C)C(=O)NS(=O)(=O)c1ccc(Cl)s1)c1ccccc1 (centres undefined)	none (no result: MITF TRPM1 inh, EBV LMP1 NFkB)
Cc1cc(C)c(NC(=O)CSc2nc3ccc(NC(=O)CSc4nnnn4-c4ccccc4)cc3s2)c(C)c1	Peg3 prom inh-1 84 | Peg3 prom inh-2 inactive
Cc1ccc(-c2nc(-c3ccccn3)no2)cc1Cl	MITF TRPM1 inh 83, TWEAK Fn14 block 104, TROY NFkB inh 82, Peg3 prom inh-1 93, EBV LMP1 NFkB 68 | Peg3 prom inh-2 72
CCC1(c2ccccc2)SCC(c2ccccc2)=NC1=O (centres undefined)	none
COc1ccc(C(=O)c2ccc(Cl)cc2)c2ccccc12	none
CN1/C(=C\C=N\O)C(C)(C)c2ccccc21	none
Cc1ccc(CNC(=O)c2cc(-c3ccccc3)nn2CC2CC(c3cccnc3)=NO2)cc1 (centres undefined)	none
Cc1csc(NC(=O)c2ccc(N3CCCC3=O)cc2)n1	TWEAK Fn14 block 90, TROY NFkB inh 70, Peg3 prom inh-1 64, EBV LMP1 NFkB 69 | Peg3 prom inh-2 46
Cn1nnnc1Sc1ncnc2scc(-c3ccsc3)c12	MITF TRPM1 inh 82, TWEAK Fn14 block 72, Peg3 prom inh-1 95, EBV LMP1 NFkB 43 | Peg3 prom inh-2 96
C=CCn1c(C)cc(C(=O)CN2C(=O)c3ccccc3S2(=O)=O)c1C	MITF TRPM1 inh 94, TWEAK Fn14 block 104, TROY NFkB inh 88, Peg3 prom inh-1 93, Shn3 3UTR inh 91, EBV LMP1 NFkB 87 | Peg3 prom inh-2 96
O=C1OCCC1Sc1nnc(-c2ccc(Cl)cc2Cl)o1 (centres undefined)	TWEAK Fn14 block 83, TROY NFkB inh 52, Peg3 prom inh-1 71, EBV LMP1 NFkB 50 | Peg3 prom inh-2 63
CCSc1nc2sc3c(c2c(=O)n1-c1ccccc1)CCN(C(C)C)C3	none
C[C@@H](NC(=O)c1ncn2c1c(=O)[nH]c1cccnc12)c1ccccc1	none (no result: MITF TRPM1 inh)
COC(=O)c1cc(CNC(=O)c2sccc2-c2ccccc2)ccc1OC	none
Fc1ccc([C@@H]2CCNC[C@H]2COc2ccc3c(c2)OCO3)cc1	MITF TRPM1 inh inconclusive, Peg3 prom inh-1 66 | Peg3 prom inh-2 62
Cc1cc(C(F)(F)F)c2c(C)nn(-c3ccccc3)c2n1	none
CC(=O)NC(c1ccccc1)c1cc([N+](=O)[O-])c2cccnc2c1O (centres undefined)	Peg3 prom inh-1 61 | Peg3 prom inh-2 63
